# High-throughput results as filed in PubChem BioAssay.
# rCAG RNA binder: r(CAG) repeat RNA binding; TO-PRO-1 dye displacement fluorescence; inhibition, % at 3 µM; 370,000 tested, 1.3% active;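 active = inhibition above the plate cutoff, the mean of all test compounds on that plate plus 3 SD, cut at about 35% in these data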;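 also: 0% = DMSO alone and 100% = 100 µM mitoxantrone as full dye displacement; higher means more dye released from RNA so lower well fluorescence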
# LEDGF integ inh: blocks HIV-1 LEDGF/p75-dependent DNA integration; TR-FRET IN-LEDGF/p75 DNA integration, Eu/Cy5; inhibition, % at 3.7 µM; 370,000 tested, 0.64% active; AID 743269;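 active = inhibition above the screen-wide mean plus 3 SD, cut at about 13% in these data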;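 also: signal is the Cy5 over europium emission ratio at 671 and 618 nm; 0% = plate median of compound wells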
# ABHD5-PLIN5 inh: blocks binding of human ABHD5 to perilipin-5 | Split G. princeps luciferase complementation, luminescence, 4 h | inhibition, % at 4 µM | AID 602281 | Q00G26+Q8WTS1 | 360,000 tested, 0.78% active;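 active = inhibition above the mean inhibition across every tested compound plus 3 SD, cut at about 22% in these data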;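 also: 0% = DMSO only wells and the 100% control is not disclosed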
# MBD2 DNA inh: inhibitors of human MBD2 binding to methylated oligonucleotide. Q9UBB5. TR-FRET. inhibition, % at 4.4 µM. 370,000 tested, 0.31% active. AID 686964; in the data active = inhibition above about 13%
# Target sequence (Q9UBB5 whole entry, looked up): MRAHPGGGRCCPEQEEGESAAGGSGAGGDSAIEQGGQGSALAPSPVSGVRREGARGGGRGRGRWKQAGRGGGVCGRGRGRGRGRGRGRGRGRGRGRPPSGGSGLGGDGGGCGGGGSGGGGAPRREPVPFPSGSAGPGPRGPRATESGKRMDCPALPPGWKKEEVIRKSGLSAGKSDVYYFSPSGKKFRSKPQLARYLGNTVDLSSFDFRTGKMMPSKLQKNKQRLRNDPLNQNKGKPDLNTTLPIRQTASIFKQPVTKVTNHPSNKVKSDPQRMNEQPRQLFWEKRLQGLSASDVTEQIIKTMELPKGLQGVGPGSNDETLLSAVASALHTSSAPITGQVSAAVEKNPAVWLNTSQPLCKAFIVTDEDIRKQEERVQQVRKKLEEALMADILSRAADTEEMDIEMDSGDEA
# PRMT1 FP inh: PRMT1 (human) inhibition, primary screen | recombinant PRMT1, activity-based probe fluorescence polarization | Q99873 | 370,000 tested, 1.3% active | inhibition, % at 2.79 µM;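 active = inhibition above about 21% made by adding two undisclosed values, limit read from the data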
# UHRF1 binding: human UHRF1 methylated DNA binding inhibitors | Q96T88 | UHRF1 binding to methylated oligo, TR-FRET | inhibition, % at 4.4 µM | 370,000 tested, 0.75% active | AID 687016; in the data active = inhibition above about 21%;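 also: UHRF1 SRA domain binding a hemimethylated CpG hairpin DNA probe; 0% = median of test compound wells and 100% = reference inhibitor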
# rCAG binder conf: r(CAG) RNA repeat binding, confirmation. shares compounds with rCAG RNA binder. TO-PRO-1 dye displacement fluorescence. inhibition, % at 3 µM. 4,300 tested, 70% active. AID 652065;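 active = inhibition above a per-plate cutoff, the mean inhibition of sample wells plus 3 SD, cut at about 35% in these data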;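 also: loss of TO-PRO-1 fluorescence as compound displaces dye from 1x1 AA loop RNA; 0% = DMSO only wells and 100% = 100 µM mitoxantrone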
# DNA CAG counter: counter-screen for rCAG RNA binders: DNA CAG dye complex inhibitors. shares compounds with rCAG RNA binder. d(CAG) DNA oligo TO-PRO-1 dye displacement, fluorescence. inhibition, % at 3 µM. 4,300 tested, 94% active. AID 652068;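 active = inhibition above its plate's cutoff, the mean test-well inhibition plus 3 SD, cut at about 4.8% in these data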;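 also: 0% = DNA dye mix with DMSO and 100% = 100 µM mitoxantrone; hits displace the dye from DNA and so lower well fluorescence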
# DNA CAG DR: disrupts DNA CAG TO-PRO-1 complex in dose response | shares compounds with rCAG RNA binder | DNA CAG/GTC duplex TO-PRO-1 dye displacement fluorescence | IC50, µM | 250 tested, 20% active | AID 686960; in the data active = IC50 below about 10 µM
# * = called active by the depositor; . = no result given. A selection: hits, their analogues and other compounds. The true share with any hit is near 4.1%.
SMILES,rCAG RNA binder,LEDGF integ inh,ABHD5-PLIN5 inh,MBD2 DNA inh,PRMT1 FP inh,UHRF1 binding,rCAG binder conf,DNA CAG counter,others
CCCCN1CC(COCc2ccccc2)Oc2cccc(Oc3ccc(F)cc3OC)c2S1(=O)=O (configuration not stated),10.0,-0.2,.,-2.7,3.6,2.3,.,.,
COc1ccccc1/C=C1\SC(=S)N(C(C(=O)O)c2ccccc2)C1=O (configuration not stated),67.4*,4.1,-4.2,-2.9,12.0,-7.1,67.2*,27.4*,
O=C(Nc1ccc(F)cc1)c1nn(-c2ccccc2)c(=O)cc1Cl,1.1,0.2,18.8,-0.1,0.3,0.1,.,.,
CCCCN1CN2CCc3ccccc3C2CS1(=O)=O (configuration not stated),-1.0,-2.5,.,-2.3,6.1,-1.6,.,.,
CC(C)COc1ccc(-c2csc(N3CCC(C(N)=O)CC3)n2)cc1,.,1.0,.,1.2,-2.3,-0.7,.,.,
Nc1ccc(O)c2c1C(=O)c1ccccc1C2=O,24.2,4.8,1.2,11.8,17.0,19.1,.,.,
Clc1ccc2nc3c4ccccc4cnn3c2c1,0.2,1.7,5.4,-4.3,-0.4,-6.1,.,.,
Cc1cccc2sc(NNC(=O)c3cc(-c4cccs4)nc4ccccc34)nc12,38.3*,-3.1,4.5,-4.0,-1.9,-1.5,36.2*,15.6*,
O=C(OCC(=O)N1CCCCC1)c1cc2ccccc2cc1O,2.1,-3.4,-0.2,0.5,1.6,2.8,.,.,
CC1=NN(c2nc(-c3ccc(C)cc3)cs2)C(=O)C1N=Nc1cccc(O)c1 (configuration not stated),36.9*,1.4,-0.8,6.0,1.1,-1.5,49.0*,22.5*,
CC(C)C(N)c1csc(NC(=O)Nc2cccc(C(F)(F)F)c2)n1 (configuration not stated),41.9*,9.0,-1.8,-3.5,-4.7,-0.8,44.8*,4.2,DNA CAG DR=>29.9
COc1ccc(CCN(Cc2cccs2)S(=O)(=O)c2ccc(C(=O)O)cc2)cc1OC,36.5*,0.3,-2.8,0.7,-0.2,-2.3,37.1*,5.5*,
Cc1noc(NS(=O)(=O)c2ccc(NC(=O)c3ccc(N(C)C)cc3)cc2)c1C,16.0,6.1,0.9,1.4,-0.8,-2.2,.,.,
C/C(CC(=O)N1CCCC1)=N\NC(=O)c1cc2ccccc2cc1O,38.2*,3.4,9.1,1.8,1.6,-3.4,14.5,6.2*,
CCOc1ccc(-n2c(COc3ccccc3)nnc2SCC(=O)Nc2ccc3c(c2)OCCO3)cc1,6.4,3.1,.,-4.2,0.9,0.5,.,.,
COc1cccc(-c2nc(NCc3ccccc3)c3ccccc3n2)c1O,38.2*,-1.7,-15.2,0.5,-0.3,0.7,30.9,14.6*,
COc1ccc(-n2ccc(=O)c(C(=O)Nc3ccc(S(=O)(=O)Nc4nccs4)cc3)n2)cc1,18.5,1.1,-11.1,-0.9,-2.0,-2.7,.,.,
O=C(O)CSc1nc(-c2ccc(Cl)cc2)nc2c1oc1ccccc12,41.5*,-1.0,-3.0,2.6,2.8,1.4,82.0*,62.1*,
O=C(O)c1cc(-c2ccc(/C=N/Nc3ccc(Cl)cc3)o2)ccc1Cl,67.1*,3.6,4.9,3.0,20.1,-6.0,67.5*,28.2*,
O=C(N/N=C/c1c(O)n(-c2ccccc2Cl)c(=O)c2ccccc12)c1cccnc1,46.9*,-8.5,10.5,-8.0,2.8,3.6,29.8,8.0*,
CCC(C)NS(=O)(=O)c1ccc(NC(=O)C2CCN(C(=O)c3ccco3)CC2)cc1 (configuration not stated),0.6,0.6,4.1,5.4,1.3,-2.8,.,.,
O=C(Nc1nc2ncccn2c1-c1ccc(F)c(F)c1)c1ccc(F)cc1,0.8,5.6,.,-3.0,-4.5,-2.4,.,.,
CC(=O)CCN1CCSCCS1(=O)=O,1.2,3.2,.,2.0,0.3,0.0,.,.,
Cn1c(SCC(=O)Nc2cccc3ccccc23)nc(O)cc1=O,40.8*,1.5,-5.8,0.9,5.0,1.6,9.6,4.3,
COc1cccc([C@@H]2CC=C(C(=O)O)[C@H](c3ccccc3F)N2S(=O)(=O)c2ccc(C)cc2)c1,40.8*,3.4,-1.4,1.0,-0.8,0.1,37.3*,9.0*,
SMILES,rCAG RNA binder,LEDGF integ inh,ABHD5-PLIN5 inh,MBD2 DNA inh,PRMT1 FP inh,UHRF1 binding,rCAG binder conf,DNA CAG counter,others
O=C(Cc1c(F)cccc1Cl)NCc1cccnc1,0.1,2.5,1.6,0.8,-2.4,-0.9,.,.,
COc1ccc(C2C(C#N)=C(N)Oc3c2c(-c2ccccc2)nn3-c2ccccc2)c(OC)c1OC (configuration not stated),42.1*,11.7,-25.3,-8.2,3.1,3.5,22.9,10.2*,
Cc1cccc2sc(NC(=O)c3ccc(NS(=O)(=O)c4cccs4)cc3)nc12,80.3*,1.7,8.3,1.5,0.9,1.9,75.7*,40.5*,
CCOC(=O)[C@]12CCC=C1N(Cc1ccccc1)C(=O)[C@H](CC(=O)NCCCCc1ccccc1)C2,1.6,0.5,0.3,-0.7,0.7,-3.3,.,.,
COc1cc(C(=S)N2CCOCC2)ccc1OC(=O)c1ccc(Br)cc1,-5.3,-2.5,2.6,2.3,4.4,-1.3,.,.,
COc1ccc(NC(=O)Nc2nc(C(N)C3CCCCC3)cs2)cc1 (configuration not stated),39.8*,10.0,-1.6,1.4,-4.0,4.7,24.6,4.6*,
CCC(Oc1ccc(C)cc1)C(=O)Nc1ccc(S(=O)(=O)Nc2nccs2)cc1 (configuration not stated),52.7*,1.8,-7.3,-1.6,-4.1,-0.9,33.4,8.8*,
CC(C)CSC1=NSC2=NC(=O)/C(=C\c3coc4ccccc4c3=O)C(=N)N12,61.0*,5.3,-0.9,-5.8,-7.6,-4.2,58.9*,55.1*,
COC(CNC(=O)[C@H](Cc1c[nH]c2ccccc12)NC1(C(=O)NC2CCCCC2)CCCCC1)OC,.,-2.7,.,-0.1,8.3,0.0,.,.,
CC(C)C[C@@H](C(=O)N[C@@H](C(=O)O)c1ccccc1)N1C(=O)N2CCc3c([nH]c4ccccc34)[C@@]2(C)C1=O,42.6*,5.1,-3.4,2.3,-0.9,-2.4,43.5*,11.9*,
O=C1NC2c3ccccc3CC2O1 (configuration not stated),5.1,3.4,0.7,5.3,3.1,2.3,.,.,
